Sm TGR block: inhibitors of Schistosoma mansoni thioredoxin glutathione reductase; purified TGR, DTNB reduction, TNB absorbance 405 nm; Potency, µM (doses to about 114 µM), for inactives: at the highest dose activity change, negative = inhibition, most hits filed as inhibitors; actives 3% (n = 360,000); active = well fitted inhibition curve with a large enough effect; inconclusive = small, poorly fitted or top-dose-only effect; inactive = no such curve, though single readings can be large or run the other way; also: % is scaled to controls: 0 for no effect and ±100 for the full control effect; nearly all actives have a fitted effect of over 60% in size
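Kinetic colorimetric format: TGR-catalysed, NADPH-driven DTNB reduction monitored via TNB absorbance. Enzyme dispensed at 20 nM; compound exposure 15 min at room temperature before reaction start.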
SARS PLpro yeast: SARS-CoV PLP inhibition in yeast; S. cerevisiae expressing SARS-CoV PLpro, growth rescue; Potency, µM (doses to about 32.9 µM), inactives show at the top dose activity, positive = growth rescue, hits mostly activators; actives 0.19% (n = 330,000); AID 485353; calls by dose curve; also: 0% is about no effect; nearly all actives have a fitted effect of over 55% in size
An asterisk follows results filed as active. This is a sample that favours compounds with a hit; in the whole collection about 3% have one here. Potency is read from the fitted curve at half-maximal effect.

Screening Cc1cccc(N2CCN(C(=O)C3CCC(=O)N(C4CC4)C3)CC2)c1C (centres undefined) returned Sm TGR block -1% and SARS PLpro yeast 5µM*.
For CCn1c(=N)n(CC(=O)c2cccc([N+](=O)[O-])c2)c2ccccc21 the results were Sm TGR block 7% and SARS PLpro yeast -2%.
`O=C(C1CCC(=O)N(C2CCCC2)C1)N1CCN(c2ccccc2Cl)CC1` (centres undefined) gave Sm TGR block -36% and SARS PLpro yeast -6%.
`O=C1C2ON(c3ccccc3)C(c3cccnc3)C2C(=O)N1Cc1ccccc1` (centres undefined) gave Sm TGR block 40µM* and SARS PLpro yeast -10%.
Screening Cc1nc([N+](=O)[O-])c(Br)n1CC(=O)c1cccc([N+](=O)[O-])c1 returned Sm TGR block 2µM* and SARS PLpro yeast -2%.
For O=C(CNC(=O)Cc1ccccc1)NCC(=O)N1CCN(C(c2ccccc2)c2ccccc2)CC1 the results were Sm TGR block 0% and SARS PLpro yeast 2%.
Screening Oc1c(/C=C/C=C/C=Nc2ccccc2)sc(=S)n1Cc1ccccc1 returned Sm TGR block 11µM* and SARS PLpro yeast -2%.
CCn1c(=O)c([N+](=O)[O-])c(NCCN(C)C)c2ccccc21 was read as Sm TGR block 11% and SARS PLpro yeast 0%.
For CC(=O)c1ccc(NC(=S)N2CCCCCC2)cc1 the results were Sm TGR block -8% and SARS PLpro yeast -1%.
`CCOc1ccccc1NC(=O)Cn1cnc2onc(-c3ccc(F)cc3)c2c1=O` gave Sm TGR block 2%.
CCn1c(=O)c([N+](=O)[O-])c(Cl)c2ccccc21 was read as Sm TGR block 0.79µM* and SARS PLpro yeast -6%.
For CCOC(=O)C1(C)C=C(Nc2cccc(C(=O)O)c2)C(=O)N1c1cccc(C(=O)O)c1 (centres undefined) the results were Sm TGR block -20%.
COCCNC(=O)CN1CCN(C(c2ccccc2)c2ccccc2)CC1 was read as Sm TGR block 5% and SARS PLpro yeast 7%.
For Cc1nc([N+](=O)[O-])c(SCC(O)CCl)n1Cc1ccc(Cl)cc1 (centres undefined) the results were SARS PLpro yeast 0%.
`CCCCn1c(O)c(/C=C/C=C/C=Nc2ccccc2)sc1=S` gave Sm TGR block 20µM* and SARS PLpro yeast -5%.
COc1ccc(C)cc1NC(=O)CSc1nc(=O)n(Cc2ccccn2)c2c1CCC2 was read as Sm TGR block -11%.
For CCc1cc2c(cc3c(=O)n(CC(=O)N4CCN(c5cccc(C)c5C)CC4)nc(CC)n32)s1 the results were Sm TGR block 6%.
For COC(=O)Cn1c(C)nc([N+](=O)[O-])c1Br the results were Sm TGR block 6.3µM* and SARS PLpro yeast 2%.
`CNS(=O)(=O)c1cn(CC(=O)N2CCN(c3cccc(C)c3C)CC2)cc1S(=O)(=O)NC` gave Sm TGR block 0%.
Cc1cccc(N2CCN(C(=O)Cn3cccc3)CC2)c1C was read as Sm TGR block 50µM* and SARS PLpro yeast -7%.
`COC(=O)CN1CCN(C(c2ccccc2)c2ccccc2)CC1` gave Sm TGR block 45µM* and SARS PLpro yeast 2%.
For Cc1c(Br)c([N+](=O)[O-])nn1CC(=O)c1ccccc1 the results were SARS PLpro yeast -1%.
For CC(O)c1nc(C(C)O)n(CC(=O)c2ccccc2)n1 (centres undefined) the results were Sm TGR block 45µM* and SARS PLpro yeast -3%.
CCc1nnc(NC(=O)CSc2nccn2Cc2ccc(F)cc2)s1 was read as Sm TGR block 7%.
For CN(C[C@H](c1ccccc1)N(C[C@H](Cc1ccccc1)N(CCc1ccccc1)N=O)N=O)N=O the results were Sm TGR block inconclusive and SARS PLpro yeast 0%.
For CCn1c(O)c(/C=C/C=C/C=Nc2ccccc2)sc1=S the results were SARS PLpro yeast 0%.
CCCn1c(O)c(C=Nc2ccccc2)sc1=S was read as Sm TGR block 13% and SARS PLpro yeast 0%.
Screening CCCCCOc1c(Cl)cc(C(=O)N(Cc2ccc(C)o2)C2CCS(=O)(=O)C2)cc1Cl (centres undefined) returned Sm TGR block 1%.
Screening COCCN1C(=O)C(CC(=O)Nc2ccc(C(C)=O)cc2)SC1=Nc1ccccc1 (centres undefined) returned Sm TGR block -23% and SARS PLpro yeast 0%.
For Cc1nc([N+](=O)[O-])c(Br)n1Cc1ccccc1 the results were Sm TGR block 2.5µM* and SARS PLpro yeast 0%.
Screening CCCNC(=O)Cn1nc(-c2ccc(OC)cc2)c2cnc3ccc(F)cc3c21 returned Sm TGR block -1%.
Screening CCOc1ccc(CNC(=O)COc2cc(=O)n(C)c3ccccc23)cc1 returned Sm TGR block 0%.
CC(=O)c1ccc(NC(=S)N2C(C)CCCC2C)cc1 (centres undefined) was read as Sm TGR block 35µM* and SARS PLpro yeast inconclusive.
For CC(O)CN1C(=O)C(CC(=O)Nc2ccc(Cl)cc2)SC1=Nc1ccccc1 (centres undefined) the results were Sm TGR block 18µM* and SARS PLpro yeast -12%.
For CN(C[C@H](Cc1ccccc1)N(C[C@H](c1ccccc1)N(CCc1ccccc1)N=O)N=O)N=O the results were Sm TGR block 13µM* and SARS PLpro yeast 1%.
For Cc1ccc2c(c1C)NC(C(=O)O)C1CC=CC21 (centres undefined) the results were Sm TGR block 2.5µM* and SARS PLpro yeast 4%.
Screening O=C(Cn1cccc1)N1CCN(C(c2ccccc2)c2ccccc2)CC1 returned Sm TGR block 40µM* and SARS PLpro yeast -9%.
COc1ccc(-n2ncc(C(=O)N3CCN(c4ncccn4)CC3)c2C2CCN(C(=O)OC(C)(C)C)CC2)cc1 was read as Sm TGR block 6%.
Cc1nc([N+](=O)[O-])c(Br)n1CC(=O)c1ccc(F)cc1 was read as Sm TGR block 3.2µM* and SARS PLpro yeast -8%.
Cc1ccccc1N1C(=O)C2ON(c3ccccc3)C(c3cccnc3)C2C1=O (centres undefined) was read as Sm TGR block inconclusive and SARS PLpro yeast -8%.
Screening CCOc1ccc(NC(=O)[C@H]2O[C@@H]3OC(C)(C)O[C@@H]3[C@H]3OC(C)(C)O[C@H]32)cc1 returned Sm TGR block 8%.
`CC1(C)Cc2nc3oc4c(=O)n(CC(=O)Nc5ccccc5)cnc4c3cc2CO1` gave Sm TGR block 3% and SARS PLpro yeast 6%.
`COc1cccc(NC(=O)CSC2=Nc3ccccc3N=C(c3ccc(F)cc3)C2)c1` gave Sm TGR block 0%.
For CCn1c(C)nc([N+](=O)[O-])c1C(=O)O the results were Sm TGR block 0% and SARS PLpro yeast -2%.
Screening Cc1ccc(N2C(=O)[C@@H]3[C@H](C2=O)[C@H]2C=CC=NN2[C@@H]3C(=O)Nc2ccc(Cl)cc2)cc1 returned Sm TGR block -35% and SARS PLpro yeast -4%.
Cc1nc([N+](=O)[O-])cn1CC(=O)c1ccc(F)cc1 was read as Sm TGR block 5% and SARS PLpro yeast 1%.
CC1(C)Cc2nc3sc4c(=O)n(CC(=O)NCc5ccco5)cnc4c3cc2CO1 was read as Sm TGR block 35µM* and SARS PLpro yeast 2%.
`COc1ccc(NC(=O)c2oc3ccccc3c2NC(=O)Cc2cccs2)cc1` gave Sm TGR block 1%.

Screening results: PubChem BioAssay, National Center for Advancing Translational Sciences (NCATS)
